Bioassay records from PubChem.
Most compounds without a hit are left out; they make up all but 3.8% or so of the library.
ATXN viability: reduces viability in counter-screen for ATXN expression inhibitors; S2 cells (HEK-293 line with an ATXN2-luciferase reporter) viability, CellTiter-Fluor protease fluorescence, 24 h; AID 651635; hit rate 0.49% among 400,000; Potency, µM (doses to about 56.7 µM), hits mostly cytotoxic; also: nearly all actives have a fitted effect of over 40% in size
HT1080 IDH1KD tx: kills HT-1080 cells with IDH1 knockdown | AID 686971 | HT-1080 IDH1 knockdown viability, ATP luminescence, 48 h | hit rate 2% among 360,000 | Potency, µM (top dose mostly 46.1 µM), without a hit: top-dose activity, negative = toxicity, usual class: cytotoxic;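 also: 0% = DMSO wells and -100% = cell-free medium wells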
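IDH1KD HT-1080 cells, 750/well, RPMI + 5% FBS; compound pinned after 2 h settling; 48 h, 37 °C; CellTiter-Glo luminescence; % activity normalised to DMSO and no-cell wells; curves fitted, classed by r2 and efficacy.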
HepG2 viability: kills HepG2 cells in TGF-b inhibitor counter-screen. HepG2 CAGA-GFP viability, ATP luminescence, 18 h. Potency, µM (top dose mostly 46.1 µM), for inactives: top-dose activity change, negative = cytotoxicity, hits mostly cytotoxic. hit rate 0.76% among 410,000
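HepG2 CAGA-GFP cells (1000/well, DMEM with 1% FBS) received compound, then TGF-beta at 500 pg/mL final, and were incubated 18 hours at 37 degrees C. Viability was read by CellTiter-Glo luminescence. Media-only wells were set as complete cell-killing and DMSO as no toxicity.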
HT1080-NT tox: kills 2HG-producing HT-1080-NT fibrosarcoma cells; Potency, µM (titrated, usually from 46.1 µM), inactives show top-dose activity, negative = less viability, actives largely listed as cytotoxic; HT-1080-NT fibrosarcoma viability, CellTiter-Glo ATP luminescence, 48 h; hit rate 1.6% among 360,000; AID 686970;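 also: NT is the 2HG producing partner of a matched IDH1 knockdown line; 0% = DMSO-treated cells and -100% = media-only wells without cells; nearly all actives have a fitted effect of over 55% in size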
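Read-out is CellTiter-Glo luminescence after 10 minutes at room temperature, following 48 hours' compound treatment of HT-1080-NT cells (750 cells/well, RPMI, 5% FBS, 37 degrees C).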
TGFb SMAD3 inh: blocks TGF-b signaling; HepG2 CAGA-GFP TGF-b/SMAD3 reporter, GFP fluorescence, 18 h; TGF-beta stimulated, 500 pg/mL final; Potency, µM (highest dose often 46.1 µM), for inactives: top-dose activity, negative = inhibition, most hits filed as inhibitors; hit rate 1.2% among 410,000; AID 588855; also: % is scaled to controls: 0 for no effect and ±100 for the full control effect; nearly all actives have a fitted effect of over 65% in size
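HEPG2 CAGA-GFP reporter cells (1000/well, DMEM with 1% FBS) received compounds, then recombinant TGF-beta at 500 pg/mL final for 18 hours at 37 degrees C. Per-cell GFP summed per well was normalised to unstimulated and stimulated DMSO controls before curve fitting.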
ATXN2 expr inh: reduces ATXN2 reporter expression in HEK-293 cells; AID 1745845; hit rate 0.72% among 360,000; Potency, µM (series often up to 57 µM), inactives show at the top dose activity change, negative = inhibition, most hits filed as inhibitors; HEK-293 ATXN2-luciferase reporter, luminescence, 24 h; also: % is scaled to controls: 0 for no effect and ±100 for the full control effect; nearly all actives have a fitted effect of over 55% in size
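ATXN2-luciferase reporter cells (luciferase flanked by upstream and downstream ATXN2 gene portions) were treated 24 h at 37 °C with compounds at up to 57 uM. SteadyGlo luminescence gave expression; GF-AFC fluorescence gave viability.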
Numbers without * were called inactive; i = inactive; ? = inconclusive; . = no result shown; ! = not confirmed by another sample; [ ] = remark or other dose. Calls follow the shape of the dose curve; as a rule, active = well fitted curve in the direction sought with a large enough effect; inconclusive = small, poorly fitted or top-dose-only effect, or another doubt; inactive = no such curve, though single readings can be large; an effect the other way counts as inactive or inconclusive. Potency is read from the fitted curve at half-maximal effect.

SMILES	ATXN viability	HT1080 IDH1KD tx	HepG2 viability	HT1080-NT tox	TGFb SMAD3 inh	ATXN2 expr inh
Cc1ccc(/C=N/Nc2ncc(Cl)cc2Cl)s1	i	7.1µM*	-31%	6.3µM*	?	13%
Cc1c(NC=C(C#N)C#N)c(=O)n(-c2ccccc2)n1C	i	-10%	-2%	-16%	2%	-11%
O=S(=O)(Nc1cc(Br)cc2cccnc12)c1ccccc1	.	.	1%	.	8.9µM*	.
COc1ccccc1NC(=O)CSc1ncc2c(n1)-c1ccccc1N(Cc1ccccc1C)S2(=O)=O	i	.	7%	.	12%	3%
COc1ccc(-n2nc(C(=O)NCc3ccco3)c3ccccc3c2=O)cc1	i	10µM*	-15%	?	7%	-20%
COc1cccc(Cn2cnc3c(cnn3C(C)(C)C)c2=O)c1	.	.	-25%	.	-8%	.
O=C(Nc1ccc(C(=O)Nc2ccccc2Cl)cc1)c1cccnc1	i	5.8µM*	1%	8.2µM*	-1%	0%
CCN(CC)c1ccc(/C=N/NC(=O)CCC(=O)NCc2ccccc2)c(O)c1	i	?	-9%	-28%	-34%	3.5µM*
O=C(c1cccc(S(=O)(=O)N2CCc3ccccc3C2)c1)N1CCN(c2ccccc2)CC1	i	-22%	6%	0%	?	-13%
COc1ccc2c(c1)C(C)=CC(C)(C)N2S(=O)(=O)c1ccc(Br)cc1	i	2.3µM*	-17%	3.3µM*	?	-24%
COc1ccc(/C=N/NC(=O)c2cccnc2)cc1CSc1ccccn1	i	12µM*	1%	23µM*	-2%	4%
S=C1SCN(Cc2cccnc2)CN1Cc1cccnc1	.	6.5µM*	-98%	7.3µM*	?	?
COc1ccc(F)c(CN2CCOc3ccc(CN4CCCCC4CO)cc3C2)c1 (stereo not drawn)	i	.	.	.	.	.
COc1cc(-c2cc(C(=O)N(C)Cc3ccccc3)c3ccccc3n2)cc(OC)c1OC	i	-17%	-30%	-7%	27%	-11%
CCCC(=O)OCOC(=O)C1=C(C)NC(C)=C(C(=O)OC)C1c1cccc(Cl)c1Cl (stereo not drawn)	i	.	.	.	.	6%
Cc1ccc(-c2n[nH]c3c2C(c2ccccc2)N(c2ccc(C(=O)O)cc2)C3=O)cc1 (stereo not drawn)	i	-29%	6%	-26%	4%	8%
Cn1c(=O)c2c(-c3ccccc3Cl)n(-c3cc(Cl)ccc3O)cc2n(C)c1=O	.	.	-33%	.	?	.
COc1cc(C(=O)Nc2ccc3nc4n(c(=O)c3c2)CCCCC4)cc(OC)c1OC	?	18µM*	-13%	?	-2%	6%
Cc1ccc(C(=O)OCn2ncc(Cl)c(Cl)c2=O)cc1	.	5.2µM*	-103%	5.8µM*	?	?
CCCCNc1c(-c2ccc(OC)c(SC3CCCCC3)c2)nc2ccc(C)cn12	10µM*	?	13µM*	?	18µM*	25µM*
COc1ccc(-c2c(C)sc(NC(=O)c3ccnn3C)c2C#N)cc1	i	21µM*	9%	13µM*	9%	-21%
O=C1N/C(=N\N=C\c2cccnc2)SC1Cc1ccc(SC(F)F)cc1 (stereo not drawn)	?	23µM*	9%	?	-8%	13µM*
O=C(CCl)N1c2ccccc2SCC1c1ccccc1 (stereo not drawn)	20µM*	5.8µM*	-104%	4.6µM*	?	?
O=[N+]([O-])c1ccc(N=Nc2c(O)[nH]c3ccc(F)cc23)cc1	?	17%	0%	20%	-1%	-13%
COc1ccc(COc2cc(-c3cccc(OC)c3)nc3ccc(NC(=O)c4ccc(Cl)cc4)cc23)cc1	?	?	0%	?	-3%	-19%
SMILES	ATXN viability	HT1080 IDH1KD tx	HepG2 viability	HT1080-NT tox	TGFb SMAD3 inh	ATXN2 expr inh
COC(=O)c1ccccc1-c1c2ccc(=N)cc-2oc2cc(N)ccc12	.	10µM*	-27%	6.5µM*	-97%	?
O=S(=O)(Nc1c(S(=O)(=O)c2ccccc2)c2nc3ccccc3nc2n1C1CCCCC1)c1ccccc1	i	16µM*	-27%	?	?	-20%
CN(C)c1ccc(C=c2c3ccccc3n3c2c2ccccc2[n+]3C)cc1	?	8.2µM*	-43%	23µM*	2.5µM*	6.3µM*
Clc1ccccc1CN1CCC(Cc2ccccc2)CC1	i	-4%	-41%	-11%	-22%	8%
CCOc1ccc(/C=C/c2ccnc3ccccc23)cc1OCC	.	.	-62%	.	?	.
COC(=O)c1cn(CC(=O)Nc2ccc(F)cc2)c2ccccc12	i	-28%	-7%	-19%	-5%	-14%
Cc1ccccc1NC(=O)C1CCC(CNS(=O)(=O)c2ccc3c(c2)C(C)(C)C(=O)N3C)CC1 (stereo not drawn)	.	.	1%	.	-28%	.
CSc1nnc(CCNC(=O)c2ccccc2C(F)(F)F)n1-c1ccc(F)cc1	i	.	.	.	.	.
Cc1ccc(OCCCCCCN2CCNCC2)c(Br)c1	?	15µM*	-21%	?	?	11%
COc1cc(/C=C2\C=Cc3ccccc32)ccc1N(C)C	.	.	-16%	.	-10%	.
Cc1cnc(-n2ncc(C(=O)NCCCc3ccncc3)c2C)nc1-c1ccc(F)cc1	i	.	.	.	.	.
c1ccc2c(OCCCCN3CCOCC3)cccc2c1	i	-3%	1%	-3%	1%	1%
CCOC(=O)C1=C(N)Oc2cc(O)ccc2C1c1cccc([N+](=O)[O-])c1 (stereo not drawn)	i	5.8µM*	5%	7.3µM*	-24%	-18%[11.3 µM]
Cc1c(/C=N/Nc2nc3ccccc3[nH]2)c2ccccc2n1C	?	?	-32%	21µM*	?	-25%
Cc1ccc2c(c1)C(c1ccc(F)cc1)N(C(=O)COc1ccc(Cl)cc1Cl)CC(=O)N2 (stereo not drawn)	?	.	-37%	.	?	?
O=S1(=O)CCOC[C@H](CC2CCCCC2)N1Cc1cccc(Cl)c1	i	0%	-5%	-27%	16µM*	-27%
CC(O)(COc1ccccc1)c1ccc2c(c1)CN(Cc1ccccn1)CCO2 (stereo not drawn)	i	.	.	.	.	.
COc1ccc(C=O)cc1OS(=O)(=O)c1ccc(NC(C)=O)cc1	i	?	15%	-26%	15%	-17%
Cc1nc2sc(C(N)=O)c(N)c2c(-c2ccc(Br)cc2)c1C(=O)Nc1ccc(Cl)cc1	?	.	-95%	.	?	32µM*
CC(C)CN(C(=O)COC(=O)Cc1ccc(Cl)cc1)c1c(N)n(Cc2ccccc2)c(=O)[nH]c1=O	?	23µM*	-103%	26µM*	?	-27%
COC(=O)N1C(=O)[C@](c2ccccc2)(C(C)C)N1C(=O)OC	?	0%	-38%	-1%	-49%	-1%
O=S(=O)(NCc1ccc(Cl)cc1)c1ccc2[nH]c3c(c2c1)CCCC3	?	.	16µM*	.	16µM*	?
